ChEMBL document CHEMBL4513146, “CO-ADD screening of Karazin Kharkiv National University (Ukraine) compounds”
Measured potencies and affinities stand elsewhere.

System: Escherichia coli
Settings: Concentration 32 ug.mL-1;; ASSAY_TEST Inhibition of Bacterial Growth; detection method Absorption (OD600); MEDIA CAMHB; plate type 384well; NBS; CORNING #3640; time 18 hr

Structure (SMILES) | Inhibition [%]
O=C(Cn1nc2c3cc(-c4ccc(F)cc4)nn3ccn2c1=O)Nc1ccc(Br)cc1 | -9.31
COc1ccc(-c2cc3c4nnc(SCC(=O)Nc5ccc(OC)c(Cl)c5)n4ccn3n2)cc1 | -2.1
O=c1n(Cc2ccccc2F)nc2ccc(S(=O)(=O)N3CCCCCC3)cn12 | -8.1
CCCCN(C)c1ccc2nnc(CCc3nc(-c4cc(OC)cc(OC)c4)no3)n2n1 | -4.97
Cc1ccc(NC(=O)Cn2nc3c(N4CCCC(C)C4)nccn3c2=O)cc1C (stereo not given) | -2.82
CCCCOc1ccc(-c2cc3c4nnc(SCC(=O)Nc5ccccc5F)n4ccn3n2)cc1 | -3.53
O=C(CSc1nc2ccccc2n2cnnc12)Nc1ccc2c(c1)OCO2 | -3.46
COc1ccc(-c2cc3c4nn(CC(=O)NCc5ccc(Cl)cc5)c(=O)n4ccn3n2)cc1 | 5.93
CCc1ccccc1Sc1nccn2c(=O)n(CC(=O)Nc3ccc(C)cc3C)nc12 | -10.9
CCN(CCCNC(=O)CCc1nnc2ccc(-c3ccc(C)c(C)c3)nn12)c1ccccc1 | -5.52
COc1ccc(-n2ccn3c(-c4ccc([N+](=O)[O-])cc4)nnc3c2=O)cc1 | -0.05
COc1ccc(NC(=O)Cn2nc3ccc(-c4ccc(Cl)cc4)nn3c2=O)cc1OC | -4.63
Cc1ccc(NC(=O)Cn2nc3cc(C)nc(Nc4ccc(F)c(C)c4)n3c2=O)cc1 | 0.27
Cc1ccc(-c2cc3c4nn(CC(=O)Nc5ccc(Br)cc5)c(=O)n4ccn3n2)cc1C | -8.3
O=c1c2nnc(SCc3cccc(C(F)(F)F)c3)n2ccn1-c1ccc(Br)cc1 | -4.81
Cc1ccc(-c2cc3c4nn(CC(=O)Nc5ccccc5Cl)c(=O)n4ccn3n2)cc1 | -6.02
O=C(Cn1nc2c(Sc3cccc(F)c3)nccn2c1=O)N1CCN(c2ccccc2)CC1 | 1.18
O=c1c2nnc(SCc3ccc(Cl)cc3)n2ccn1-c1ccc(F)c(F)c1 | 3.28
O=C(Cn1nc2c3cc(-c4ccc(Cl)cc4)nn3ccn2c1=O)N1CCN(c2ccccc2)CC1 | -1.74
COc1cc(NC(=O)Cn2nc3ccc(SC4CCCCC4)nn3c2=O)cc(OC)c1 | -6.19
Cc1ccc(Oc2nccn3c(=O)n(CC(=O)Nc4ccc(F)cc4F)nc23)cc1 | -0.38
O=C(Cn1nc2c(=O)n(-c3ccc(Br)cc3)ccn2c1=O)Nc1ccc(F)cc1F | -0.82
Cc1ccc(CNC(=O)Cn2nc3ccc(SC4CCCCC4)nn3c2=O)cc1 | -11.87
C=Cc1ccc(CN(c2ccc(CC)cc2)S(=O)(=O)c2cccn3c(C)nnc23)cc1 | -2.55
CC(C)CCn1c(=O)c2ccc(C(=O)NC3CCCCC3)cc2n2c(=O)n(CC#N)nc12 | -7.09
